The entries come from a sample that favours hits as a whole.
Dicer inh = inhibitors of Dicer pre-microRNA processing, primary screen, biochemical, cat-ELCCA, chemiluminescence. cat-ELCCA pre-miR-21 Dicer processing; hits give high values. hit rate 6% among 47,000. z-score at 25 µM. Endoribonuclease Dicer (Homo sapiens), Q9UPY3. AID 1347074, 2019; in the data active means z-score above about 3, passing the limit was not always enough;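 further: plate controls were vehicle for no effect and no enzyme for full effect; higher signal means more uncleaved substrate so more Dicer inhibition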
Target sequence (Q9UPY3 whole entry, looked up): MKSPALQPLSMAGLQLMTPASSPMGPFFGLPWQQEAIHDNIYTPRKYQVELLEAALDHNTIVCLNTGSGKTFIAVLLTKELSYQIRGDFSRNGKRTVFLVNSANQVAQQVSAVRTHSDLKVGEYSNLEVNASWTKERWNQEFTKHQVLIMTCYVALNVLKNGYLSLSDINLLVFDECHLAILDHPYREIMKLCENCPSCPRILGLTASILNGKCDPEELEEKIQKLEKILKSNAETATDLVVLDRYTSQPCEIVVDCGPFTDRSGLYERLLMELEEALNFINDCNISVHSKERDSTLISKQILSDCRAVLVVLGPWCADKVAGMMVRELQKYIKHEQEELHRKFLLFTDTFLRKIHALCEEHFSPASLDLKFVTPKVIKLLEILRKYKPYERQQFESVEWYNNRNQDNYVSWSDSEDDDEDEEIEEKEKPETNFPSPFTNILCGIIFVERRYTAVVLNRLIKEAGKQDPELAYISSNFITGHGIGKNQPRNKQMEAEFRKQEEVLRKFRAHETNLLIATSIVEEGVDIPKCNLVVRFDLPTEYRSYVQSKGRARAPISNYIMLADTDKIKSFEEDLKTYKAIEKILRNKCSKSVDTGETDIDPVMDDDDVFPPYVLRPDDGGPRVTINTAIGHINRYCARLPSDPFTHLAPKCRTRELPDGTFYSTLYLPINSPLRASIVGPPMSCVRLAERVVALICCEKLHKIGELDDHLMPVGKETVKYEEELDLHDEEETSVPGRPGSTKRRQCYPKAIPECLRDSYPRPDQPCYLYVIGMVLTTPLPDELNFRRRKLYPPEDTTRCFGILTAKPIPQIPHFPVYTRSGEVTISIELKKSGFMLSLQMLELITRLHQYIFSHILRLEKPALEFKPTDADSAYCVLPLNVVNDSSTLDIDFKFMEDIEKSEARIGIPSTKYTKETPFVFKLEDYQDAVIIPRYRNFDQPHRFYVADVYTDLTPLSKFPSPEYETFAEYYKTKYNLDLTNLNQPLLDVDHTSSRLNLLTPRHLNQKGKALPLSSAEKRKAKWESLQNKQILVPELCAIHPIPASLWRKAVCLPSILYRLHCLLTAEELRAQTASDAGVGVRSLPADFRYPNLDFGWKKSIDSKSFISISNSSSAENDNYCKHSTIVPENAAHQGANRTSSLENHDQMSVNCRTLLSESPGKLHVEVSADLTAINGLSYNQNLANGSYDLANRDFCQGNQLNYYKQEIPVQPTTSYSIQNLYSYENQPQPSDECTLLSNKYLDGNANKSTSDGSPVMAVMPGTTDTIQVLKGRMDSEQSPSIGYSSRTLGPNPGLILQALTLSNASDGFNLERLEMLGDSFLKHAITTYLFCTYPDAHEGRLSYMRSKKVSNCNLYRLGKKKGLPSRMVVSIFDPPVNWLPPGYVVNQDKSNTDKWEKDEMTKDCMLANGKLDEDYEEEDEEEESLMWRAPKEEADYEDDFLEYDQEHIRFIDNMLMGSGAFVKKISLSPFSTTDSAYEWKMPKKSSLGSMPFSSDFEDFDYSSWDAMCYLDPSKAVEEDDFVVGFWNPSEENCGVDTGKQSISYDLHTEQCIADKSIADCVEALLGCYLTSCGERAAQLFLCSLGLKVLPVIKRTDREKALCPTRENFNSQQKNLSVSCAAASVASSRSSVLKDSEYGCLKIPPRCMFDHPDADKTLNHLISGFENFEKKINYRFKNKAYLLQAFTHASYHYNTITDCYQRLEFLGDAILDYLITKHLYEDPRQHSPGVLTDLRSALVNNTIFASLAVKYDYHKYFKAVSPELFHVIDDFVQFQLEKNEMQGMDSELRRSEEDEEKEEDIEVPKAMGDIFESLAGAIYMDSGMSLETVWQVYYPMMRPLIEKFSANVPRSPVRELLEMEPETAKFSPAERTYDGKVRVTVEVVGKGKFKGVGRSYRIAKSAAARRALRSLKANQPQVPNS
* marks the source's active call; other numbers are inactive results.

SMILES	Dicer inh
CN(C)c1ccc(/C=C/c2nc(-c3ccccc3O)n[nH]2)cc1	3
Cc1c(S(=O)(=O)c2ccc(Cl)cc2)csc1C(=O)N(C)c1nnc(C(F)(F)F)s1	-0.8
CCOC(=O)N1CCC(=C2c3ccc(Cl)cc3CCc3cccnc32)CC1	0.86
COC(=O)c1cccc(Nc2nc(-c3cccnc3)nc3ccccc23)c1	-1.3
Cc1nnsc1-c1nc2cccc(C)c2c(=O)o1	3.4*
O=c1c(Cc2ccccc2)c(O)c2ccccc2n1Cc1ccccc1	-1.7
O=C(Oc1cccc(Br)c1)c1ccco1	2.9
Cc1nnc(N2C(=O)C(O)=C(C(=O)c3cccs3)C2c2ccc(C(C)(C)C)cc2)s1 (centres undefined)	1.1
CCOC(=O)c1cnc(NC(=O)CSc2nnc3sc4ccccc4n23)s1	4.3*
O=C(NCc1csc(-c2cccs2)n1)C1=Cc2ccccc2OC1	-1.6
CCC12CN3CC(CC)(CN(C1)C3c1ccccc1F)C2=O (centres undefined)	1.4
CCCCOc1ccc(-c2nnc(N)s2)cc1	2.7
Cc1ccc(OCC2SCCN2C(=O)c2c(-c3c(Cl)cccc3Cl)noc2C)c([N+](=O)[O-])c1 (centres undefined)	0.53
CCOC(=O)C1=C(C)NC2=C(C(=O)CC(C)(C)C2)C1c1ccc(OC)cc1 (centres undefined)	-1.1
CN(C)/C=C1\N=C(c2cccnc2Oc2ccc(Cl)cc2)OC1=O	19*
Cc1ccsc1/C=C/c1noc(-c2ccccc2O)n1	3.3*
CSC1=C(C#N)C(c2ccc(Cl)cc2)C2=C(CCCC2=O)N1 (centres undefined)	2.2
Cc1cccc(-n2ncc3ccccc3c2=O)c1	4.2*
O=C1c2ccccc2C(=O)N1c1ccc([N+](=O)[O-])cc1	-1.1
CCOC(=O)CN(C(=O)CSc1n[nH]c(-c2ccncc2)n1)c1ccccc1	2.4
OC1(C(F)(F)F)CC(c2ccc3c(c2)CCCC3)=NN1 (centres undefined)	0.87
COc1ccccc1OCCSc1nc2ncnc(N)c2[nH]1	-0.36
CCn1c(SCC(=O)c2ccccc2)nc2sc3c(c2c1=O)CC(C)(C)OC3	-0.17
COc1ccccc1C1CC(=O)Oc2c1c(=O)n(C)c1ccccc21 (centres undefined)	-0.55
CS/C(=C(/C#N)S(=O)(=O)C(C)C)N1CCOCC1	-1.3
SMILES	Dicer inh
Cc1n[nH]c(C)c1N1C(=O)c2cccc3c(Br)ccc(c23)C1=O	0.33
CCCCOc1cccc(C2c3c(oc4ccccc4c3=O)C(=O)N2c2nnc(C)s2)c1 (centres undefined)	-1.2
C#CCOC(=O)Nc1cnc(OC)c(C(F)(F)F)c1	1.5
COc1ccc(-c2csc(Nc3ccc(C)cn3)n2)cc1OC	1.1
CC(C)(C)NNC(=S)Nc1cccc(C(F)(F)F)c1	2.4
Cn1ncc(Br)c1C(=O)O	-0.72
Cc1c2occ(-c3ccc(F)cc3)c2cc2c1oc(=O)c1ccccc12	4.2*
CCOc1ccc2[nH]c(C)c(CN3CCCC3)c(=O)c2c1	0.61
CC(=O)/C(N=Nc1ccc(C)cc1[N+](=O)[O-])=C(\C)O	3.2*
Cc1c(S(=O)(=O)Nc2ccc3[nH]ccc3c2)sc2ccc(Cl)cc12	3.5*
COCCCNS(=O)(=O)c1ccc(NS(=O)(=O)c2ccc(C)cc2)cc1	4.7*
CN(C)c1cccc2c(S(=O)(=O)NN)cccc12	-4.1
O=C(CSc1nc2ccccc2nc1N1CCCCC1)NC1CCCCC1	1.6
COc1cc(C=Nc2ccc(N3N=C(C)CC3=O)cc2)ccc1O	-6.6
Cn1c(SCC(=O)c2ccc(Br)cc2)nc2sc3c(c2c1=O)CCCC3	-1.1
N#CC(=C1SCCS1)S(=O)(=O)Cc1ccco1	-0.54
CS(=O)(=O)CC(=O)NC1CCCCC1	0.08
CC1CCCC(C)N1C(=O)Cn1cc(C(=O)C2CCCCC2)c2ccccc21 (centres undefined)	-4.1
CN(C)/C=C1/C(=O)N(c2ccccc2)N=C1C(F)(F)F	-2.2
CCn1c2ccccc2c2cc(NS(=O)(=O)c3ccccc3)ccc21	1.7
COC(=O)c1ccc(N2CCc3cc4ccc(C)cc4nc32)cc1	3*
Cc1cc(NC(=O)N(C)C)nn1-c1ccccc1	-2.1
COC(=O)c1ccc2c(c1)N(C)S(=O)(=O)c1cnc(SC)nc1-2	-2.9
Cc1cc2n(n1)C(c1cccs1)Nc1ccccc1-2 (centres undefined)	0.96
CC(C)NC(=O)c1nn2c(c1Cl)NC(c1ccc(Br)cc1)CC2C(F)(F)F (centres undefined)	-0.28
SMILES	Dicer inh
CCSc1sc(C(=O)OC)c(-c2ccc(Cl)cc2)c1C#N	0.97
CC(C)c1ccc(C(=O)CC2(O)C(=O)Nc3ccccc32)cc1 (centres undefined)	-1.4
CCN(CC)C(=O)c1sc2nc3c(cc2c1N)CCCCC3	0.28
CCOc1ccc2c(c1)C(C)=CC(C)(C)N2C(=O)Nc1ccc(F)cc1	0.91
Cc1ccnc(Nc2nc(-c3ccc(O)cc3)cs2)c1	4.5
CSc1nnc(-c2ccc(Br)cc2)o1	1.5
COc1ccc(F)cc1S(=O)(=O)NC1CC(C)(C)NC(C)(C)C1	0.4
CCOC(=O)c1nnn(-c2nonc2N)c1CN(CC)c1ccccc1	5.1*
COC(=O)c1sc(N2C(=O)C(O)=C(C(=O)c3cccs3)C2c2ccc(F)cc2)nc1C (centres undefined)	1.4
O=C(C1CCCCC1)N1CCC(O)(c2ccc(Cl)cc2)CC1	-0.37
O=C(c1ccccc1Br)N(Cc1cccs1)C1CCS(=O)(=O)C1 (centres undefined)	3.9*
CC1CN(Cc2c(O)ccc3c2oc(=O)c2ccccc23)CC(C)O1 (centres undefined)	3.1*
COc1cc(OC)c(C(F)(F)F)cc1NCN1C(=O)CCC1=O	0.78
CCn1c[n+](CC(O)COc2ccccc2)c2cc(C)c(C)cc21 (centres undefined)	-1.6
CCOC(=O)Oc1ccc2c(c1)C(C)=CC(C)(C)N2	0.43
CSc1nn(-c2ccccc2)cc1/C(N)=N/OC(=O)Nc1ccccc1	3.7
CCOC(=O)c1c(C)n(C)c2ccc(O)cc12	1.5
N#Cc1c(-c2ccccc2)nc(N/N=C/c2cccs2)[nH]c1=O	3.8*
Cn1nc(-c2ccc(-c3ccn(S(C)(=O)=O)n3)s2)cc1C(F)(F)F	4*
C=CCNc1nnc(-c2ccc(Cl)cc2)s1	-1.8
COc1ccc(C2C=C(c3ccc(Cl)cc3)NC(=O)C2C#N)cc1 (centres undefined)	4.4*
CC1=N/C(=C/c2ccc(C)c(C)c2)C(=O)O1	-0.91
O=C1c2cccc3cccc(c23)C(=O)N1c1ccccc1	0.9
CN(C)CCN1C(=O)C(=O)/C(=C(/O)c2ccc(S(=O)(=O)N(C)C)cc2)C1c1ccccc1F (centres undefined)	1.2
CCOC(=O)/C(C#N)=C/N=C(N/N=C/c1c(Cl)cccc1Cl)SC	-1.2
SMILES	Dicer inh
CC(=O)Nc1cc(C)c(NS(=O)(=O)c2ccc(C)cc2)c(C)c1	-1.1
CNS(=O)(=O)Cc1ccc([N+](=O)[O-])cc1	-1.9
O=C(O)CCc1c[nH]c2ccccc12	-2.2
CCOC(=O)C1=C(C)NC2=C(C(=O)CC(c3ccccc3)C2)C1c1ccccc1Cl (centres undefined)	3.7*
NC(=O)CNC(=O)CSc1ccccn1	0.07
Cc1ccc(F)cc1S(=O)(=O)Nc1ccc2c(c1)OCC1CCCN21 (centres undefined)	6.5*
Cc1ccc(C)c(S(=O)(=O)Nc2ccc3oc(C)c(C(=O)O)c3c2)c1	-0.8
COc1cccc(C2Nc3ccc(C(=O)c4ccccc4)cc3NC3=C2C(=O)CCC3)c1 (centres undefined)	-0.11
CCOCCOC(=O)COc1ccc2c(=O)c(-c3ccc(Cl)cc3)coc2c1	3.5*
O=C(O)c1ccc(OCC(O)Cn2cnc3ccccc32)cc1 (centres undefined)	-1.2
CSc1sc(C#N)c2c1/C(=N/OC(=O)c1ccc(Cl)cc1)CCC2	-2.4
COc1ccc(-c2csc3ncnc(Oc4cccc5cccnc45)c23)cc1	-0.1
CCOC(=O)c1ccc(NC(=S)N(CCC#N)C2CCCCC2)cc1	-1
Nc1nc2c(nc(N3CCN(c4ccccc4)CC3)n2[C@H]2O[C@@H](CO)[C@H](O)[C@@H]2O)c(=O)[nH]1	-0.68
CC1=N/C(=C\c2ccc3ccccc3c2)C(=O)O1	-0.93
CC(C)Oc1ccc(C2CC(=O)N(c3ccc(C(=O)O)cc3)C2=O)cc1 (centres undefined)	4.8*

Screening results from PubChem.
